# The full list was thinned out, with hits kept by preference.
# DAT uptake mod: human DAT dopamine uptake with cocaine, either direction; AID 449768; LLC-PK1 hDAT cells, [14C]-dopamine uptake with cocaine IC80; actives deviate in either direction; B-score at 10 µM; 110,000 compounds, 1.3% hits;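 active means Z score or B-score, a plate-position-corrected score, falls beyond the plate's 99.7% confidence bounds, in either direction; inactive means both scores lie inside the 99.7% bounds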;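 further: scored against the spread of the other compound wells on the same plate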
# D1 allo mod: allosteric modulators of human D1 dopamine receptor; HEK293 D1, CRE-luciferase, dopamine EC30 potentiation; actives deviate in either direction; 58,000 compounds, 5.9% hits; B-score at 10 µM; P21728;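 active means luminescence count or its row- and column-corrected plate score outside the 99.7% band of the plate's sample wells, on either side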
# ROCK2 inh: inhibitors of human Rho kinase 2; O75116; purified ROCK2, Kinase-Glo ATP depletion luminescence; inhibition, % at 6 µM; 60,000 compounds, 0.35% hits; AID 604;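 active means inhibition above the screen-wide mean inhibition plus 3 SD, cut at about 18% in these data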;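 further: plate controls were DMSO wells for no effect and Y-27632 control wells after no-enzyme background subtraction for full effect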
# JNK3 inh: inhibitors of human JNK3 kinase | purified JNK3 kinase activity, HTS | P53779 | 60,000 compounds, 0.61% hits | AID 746 | inhibition, % at 8 µM; in the data active means inhibition above about 17%;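 further: 0% = DMSO and 100% = reference inhibitor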
# PKA kinase inh: blocks human protein kinase A activity; 65,000 compounds, 0.1% hits; P17612; PKA Kemptide phosphorylation, Kinase-Glo ATP luminescence; inhibition, % at 6 µM;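 active means inhibition above the screen-wide mean inhibition plus 3 SD, cut at about 21% in these data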
# D1 mod confirm: confirmation of human D1 dopamine receptor allosteric modulators; shares compounds with D1 allo mod; HEK293 D1 CRE-luciferase, dopamine EC30 potentiation; hits give high values; luminescence at 10 µM; 2,200 compounds, 88% hits;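 active means luminescence in either of two replicates above the same-plate mean plus 3 SD of the low-dose dopamine control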
# D1 no dopamine: secondary test of D1 modulators: activity without dopamine | shares compounds with D1 allo mod | 1,900 compounds, 0.8% hits | HEK293 D1 CRE-luciferase, luminescence, no dopamine; hits give high values | luminescence at 10 µM; in the data active means luminescence above about 3900
# Isoprot counter: isoproterenol response counter-screen activity for D1 modulators. shares compounds with D1 allo mod. HEK293 D1 CRE-luciferase, isoproterenol EC30 counter-screen. calls only at 10 µM. 2,200 compounds, 63% hits. AID 647;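 active means luminescence in either replicate above plate mean of wells with a partly effective reference agonist dose plus 3 SD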;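 further: isoproterenol raises cAMP through native beta-adrenoceptor Gs so signal bypasses D1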
# The depositor's hits bear a star; i = inactive; x = not tested or not shown; + = active, no number.
SMILES,DAT uptake mod,D1 allo mod,ROCK2 inh,JNK3 inh,PKA kinase inh,D1 mod confirm,D1 no dopamine,Isoprot counter
CCN1C(=O)c2cccc3c(S(=O)(=O)Nc4ncccc4C)ccc1c23,1.8,7.9*,-3,-6,-9,9156*,1492,+
Nc1nc(CSc2ccccn2)nc(Nc2ccccc2)n1,1.5,3.6*,x,x,0,10684*,x,+
Cc1ccc(CCP(=O)(O)CN2CCCCC2)cn1,x,x,4,-1,6,x,x,x
COc1ccc(-c2nc(C#N)c(NCC3CCCO3)o2)cc1OC (configuration not stated),0.81,3.8*,5,-14,4,8472*,1680,+
CCN(CC)C(=O)CCNS(=O)(=O)c1ccc(C)cc1,-0.61,x,x,x,x,x,x,x
COc1ccc(C(=O)N2CCc3cc(OC)c(OC)cc3C2)cc1OC,0.48,3.7*,-6,3,-4,9712*,1376,+
O=C(NCCc1ccncc1)Nc1ccccc1Cl,-0.24,0.65,11,6,11,x,x,x
O=C(CNS(=O)(=O)c1cccs1)N1CCN(c2ccccn2)CC1,-1.3,-0.83,-1,-7,6,x,x,x
CCn1c(SCC(=O)Nc2ccccc2N2CCCCC2)nc2c1c(=O)n(C)c(=O)n2C,0.037,3.9*,1,-2,6,6828*,1584,i
CCC(C)Oc1ccccc1C1CC(=O)NC2=C1C(=O)CCC2 (configuration not stated),1.1,0.4,6,-6,-1,x,x,x
CCOC(=O)c1ccc(N=C2NC(=O)CS2)cc1,0.43,-0.061,3,6,12,x,x,x
CCOC(=O)CSc1nnc(-c2ccco2)n1-c1ccc(C)cc1,0.016,4.3*,0,4,-2,5532,x,+
COc1ccc(C2=CC(c3ccc(OC)c(OC)c3)n3nnnc3N2)c(OC)c1 (configuration not stated),0.48,9.3*,7,3,1,15796*,2008,+
COc1ccc(NC(=O)Cn2c(=O)n(CC(=O)NCc3ccco3)c(=O)c3ccccc32)cc1OC,-0.0063,x,x,x,x,x,x,x
CN1c2ccccc2Oc2c(c(=O)n(C)c(=O)n2C)C1c1cccc([N+](=O)[O-])c1 (configuration not stated),-0.43,x,x,x,x,x,x,x
CCN(CC)c1ncccc1C(=O)NCc1cccs1,-0.41,7.6*,2,1,-1,13524*,1416,+
Oc1ccc(C[C@@H]2CNC(=S)N2CCCCC2CCCCC2)cc1,0.35,x,x,x,x,x,x,x
COc1ccc(C2CC(=O)Nc3ccccc3S2(=O)=O)cc1OC (configuration not stated),-0.84,2.9*,2,1,4,9916*,1608,i
CCOC(=O)C1=NN(C(=O)Nc2cccc(C(F)(F)F)c2)C2C(=O)N(c3cccc(C(F)(F)F)c3)C(=O)C12 (configuration not stated),0.96,x,x,x,x,x,x,x
CC(C)Oc1ccc(C(=O)N(CN2CCCC2=O)c2ccc(F)cc2)cc1,1.7,4.5*,1,2,9,7800,1532,i
COc1ccc2[nH]c(=O)c(C(c3nnnn3C3CCCC3)N(C)C3CCCCC3)cc2c1 (configuration not stated),-0.00069,-0.71,0,-7,-1,x,x,x
Cc1ccc(NC2=C/C(=N\S(=O)(=O)c3cccs3)c3ccccc3C2=O)c(C)c1,-0.33,x,x,x,x,x,x,x
Cc1ccc(CNC(=O)CN(C)S(=O)(=O)c2cccc3cccnc23)cc1,1.2,x,5,-1,7,x,x,x
Cc1cc(-c2cc(-c3ccccc3)on2)nc(NCC2CC2)n1,-0.032,x,x,x,x,x,x,x
COc1ccc(-c2nc(C#N)c(N3CCC(C(N)=O)CC3)o2)cc1OC,-0.0058,x,x,x,x,x,x,x
COC(=O)c1sc(=S)n(-c2cccc(Cl)c2)c1N,-1.1,0.78,x,x,1,x,x,x
N#Cc1c2n(c3c(=O)n(Cc4ccc(Cl)cc4)cnc13)CCCCC2,1.3,11*,4,0,15,13432*,1956,+
CCCCC(=O)NC1=NC(=O)C(C)(C)S1,0.18,0.46,6,-4,7,x,x,x
COCCCNC(=O)CN(Cc1ccc(Cl)cc1)S(C)(=O)=O,-0.87,9.2*,10,6,9,5504,1488,i
Cc1ccc(CNC(=O)C(Cc2ccccc2)NS(=O)(=O)c2ccc3c(c2)CCC(=O)N3)cc1 (configuration not stated),0.14,x,x,x,x,x,x,x

# Screening data (PubChem)
